Assay outcomes as filed in PubChem BioAssay.
Bim-Mcl-1: disrupts Bim peptide binding to human Mcl-1; Q07820; 0.1% of 190,000 active; inhibition, % at 10 µM; Bead-based flow cytometry, Bim peptide-Mcl-1 binding; in the data active means inhibition above about 40%
Target sequence (Q07820 whole entry, looked up): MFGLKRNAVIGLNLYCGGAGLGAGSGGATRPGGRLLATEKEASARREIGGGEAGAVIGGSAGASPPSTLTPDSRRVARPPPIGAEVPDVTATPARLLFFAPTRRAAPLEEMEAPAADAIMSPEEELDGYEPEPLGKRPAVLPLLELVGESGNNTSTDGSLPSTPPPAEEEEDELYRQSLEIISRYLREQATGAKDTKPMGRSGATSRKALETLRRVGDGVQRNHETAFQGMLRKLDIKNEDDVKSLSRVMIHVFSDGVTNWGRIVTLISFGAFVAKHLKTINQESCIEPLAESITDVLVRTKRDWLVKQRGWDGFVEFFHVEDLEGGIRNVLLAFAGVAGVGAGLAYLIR
14-3-3 Bad PPI: disrupts binding of bovine 14-3-3 zeta to phospho-Bad peptide. TR-FRET 14-3-3zeta/Dy647-pBad peptide displacement, 1 h. inhibition, % at 21.7 µM. AID 781. 0.71% of 220,000 active. P63103;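 active means inhibition above about 70%, limit read from the data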
Target sequence (P63103 whole entry, looked up): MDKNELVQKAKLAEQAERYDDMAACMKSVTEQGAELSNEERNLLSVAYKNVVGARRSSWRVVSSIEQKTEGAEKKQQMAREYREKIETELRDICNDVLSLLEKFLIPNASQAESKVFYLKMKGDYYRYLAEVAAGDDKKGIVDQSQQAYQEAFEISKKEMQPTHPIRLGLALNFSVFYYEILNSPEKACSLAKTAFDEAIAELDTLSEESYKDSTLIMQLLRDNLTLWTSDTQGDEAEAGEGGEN
Mcl1 Bid PPI: disrupts binding of human Mcl-1 to Bid peptide; Q07820; TR-FRET Mcl-1/Bid-Dy647 peptide binding, 1536-well; inhibition, % at 21.7 µM; 0.97% of 220,000 active;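 active means compounds that cut the binding signal by more than half at the single screening dose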;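 further: His-tagged Mcl-1 with europium anti-His antibody binding Bid BH3 peptide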
MCL1 BIM primary: disrupts human MCL1 binding to BIM-BH3 peptide | Q07820 | GST-MCL1 / FITC-Bim-BH3 fluorescence polarization | inhibition, % at 10.9 µM | 0.68% of 320,000 active;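 active means inhibition above the mean inhibition of all tested compounds plus 3 SD, set per campaign, cut at about 40% in these data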;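 further: higher means more loss of mP so more displacement of Bim peptide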
Mcl1 Noxa PPI: Mcl-1/Noxa interaction inhibition; 1.5% of 220,000 active; TR-FRET Mcl-1/Noxa peptide binding, 2 h; inhibition, % at 21.7 µM; Q07820;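 active means compounds that cut the protein-peptide binding signal by more than 50% relative to plate controls in a single-dose test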;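 further: His-tagged Mcl-1 with rhodamine Noxa BH3 peptide and terbium anti-His antibody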
Each line names hits and unclear results; the compound was inactive in the other large screens. A selection: hits, their analogues and other compounds. The true share with any hit is near 2.5%.

CC(C)(C)OC(=O)N[C@@H](Cc1ccccc1)c1nnc(S(=O)(=O)Cc2cccc(F)c2)o1	none
Nc1c2c(nc3ccccc13)N(C1CCCCC1)CC2	none
Cc1ccc(Oc2cnc3ccccc3n2)cc1	none
COc1ccccc1NC(=O)COC(=O)CCn1c(C)csc1=O	none (no result: Bim-Mcl-1, 14-3-3 Bad PPI, Mcl1 Bid PPI, Mcl1 Noxa PPI)
N#CCSc1nc2cc(C(=O)N3CCC(C(N)=O)CC3)ccc2c2nc3ccccc3n12	Mcl1 Noxa PPI 51.4
O=C(c1cccs1)N1CCN(Cc2ccncc2)CC1	14-3-3 Bad PPI 73
Cc1ccc(NC(=O)c2cc(-c3ccco3)nc3ccccc23)cc1S(=O)(=O)N1CCOCC1	Mcl1 Noxa PPI 66
Cc1nc2c(C)cccc2cc1C(=O)N/N=C/c1ccc(C(=O)O)cc1	14-3-3 Bad PPI 87
CN(C)S(=O)(=O)c1cccc(NC(=S)N/N=C/c2cccc(O)c2)c1	none
O=c1oc2ccccc2n1CCn1c2ccccc2c2nc3ccccc3nc21	Mcl1 Bid PPI 90
Cc1ccccc1NS(=O)(=O)c1ccc2[nH]cc(C(=O)N(C)Cc3ccco3)c(=O)c2c1	Mcl1 Bid PPI 51
CC1Cc2ccccc2N1C(=O)c1ccc2c(c1)OCO2 (configuration not stated)	none (no result: Bim-Mcl-1, 14-3-3 Bad PPI, Mcl1 Bid PPI, Mcl1 Noxa PPI)
O=c1oc2ccccc2n1Cn1c(=O)oc2ccccc21	none
O=C(CN1C(=O)NC2(CCCCCCC2)C1=O)Nc1ccc(Br)cc1Br	none (no result: Bim-Mcl-1, 14-3-3 Bad PPI, Mcl1 Bid PPI, Mcl1 Noxa PPI)
NC(=O)CSc1nc(C23CC4CC(CC(C4)C2)C3)nc2ccccc12	none
COc1ccc(N(C)C(=O)Nc2ccc3nsnc3c2)cc1	none (no result: MCL1 BIM primary)
CCn1c(CSc2nc3ccccc3s2)nnc1SCC(=O)c1ccc(O)c(O)c1	Mcl1 Noxa PPI 62
O=C(NS(=O)(=O)N1CCCC1)C1=C(N2CCCC2)COC1=O	none (no result: Bim-Mcl-1, 14-3-3 Bad PPI, Mcl1 Bid PPI, Mcl1 Noxa PPI)
Cc1ccc(CN2CCN(C(=O)c3ccco3)CC2)cc1	none
O=C(c1ccc2ccccc2c1)N1CCN(c2ccc(O)cc2)CC1	Mcl1 Noxa PPI 53
COc1cccc(C(=O)NCc2nnc(SCC(=O)Nc3nccs3)n2-c2ccccc2)c1	none
O=C(NCCCO)Nc1ccc2nc(-c3ccco3)c(-c3ccco3)nc2c1	Mcl1 Bid PPI 55, MCL1 BIM primary 158, Mcl1 Noxa PPI 101
Cc1ccccc1CSc1nnc(NC(=O)Cc2cccs2)s1	Mcl1 Noxa PPI 66.0
CN1CCC(=C2c3ccccc3C(O)c3ccccc32)CC1 (configuration not stated)	none (no result: Bim-Mcl-1)
CSc1c(CC(=O)Nc2ccccc2Cl)n(Cc2ccccc2)c2ccccc12	none (no result: Mcl1 Noxa PPI)
NS(=O)(=O)c1ccc(NCc2ccccc2OCc2ccccc2F)cc1	14-3-3 Bad PPI 82
Cn1nnnc1SCC1=C(C(=O)O)N2C(=O)[C@@H](NC(=O)[C@H](O)c3ccccc3)[C@H]2SC1	Mcl1 Noxa PPI 51
COC(=O)N[C@H](c1ccccc1)[C@@]1(C)C[C@@H]1[C@@H](C)C(=O)Nc1ccc2ccccc2c1	none (no result: Bim-Mcl-1, 14-3-3 Bad PPI, Mcl1 Bid PPI, Mcl1 Noxa PPI)
CC(C)[C@H](NC(=O)Cc1ccccc1)C(=O)OCc1cc(=O)n2c(n1)sc1ccccc12	Mcl1 Noxa PPI 76
COc1ccc(C2SCCN2C(=O)c2ccc([N+](=O)[O-])cc2)cc1 (configuration not stated)	none
CN(C)CC(O)CN(c1ccccc1)c1ccccc1 (configuration not stated)	Mcl1 Bid PPI 98 (no result: Bim-Mcl-1)
Cc1ccc(-c2cc(C(=O)Nc3nccs3)c3ccccc3n2)o1	Mcl1 Noxa PPI 67
N#Cc1sc2nc3c(c(-c4cccnc4)c2c1N)CCC3	none
CC(CN1CCN(C)CC1)OC(=O)c1ccc(F)cc1 (configuration not stated)	14-3-3 Bad PPI 91
Cn1c(O)c(N=Nc2ccccc2)c2ccccc21	none (no result: Bim-Mcl-1, 14-3-3 Bad PPI, Mcl1 Bid PPI, Mcl1 Noxa PPI)
COc1ccc(S(=O)(=O)N2CCC(C(=O)N3CCN(C)CC3)CC2)cc1OC	none (no result: Bim-Mcl-1, 14-3-3 Bad PPI, Mcl1 Bid PPI, Mcl1 Noxa PPI)
O=C(Nc1nc2c(s1)CN(Cc1ccccc1)CC2)c1cccc(S(=O)(=O)N2CCc3ccccc32)c1	MCL1 BIM primary 61.0
COc1cc2c(cc1O)CC[n+]1cc3c(OC)c(OC)ccc3cc1-2	none
CCNc1ccc(Br)cc(C(=O)/C=C/c2ccc(Cl)cc2)c1=O	Mcl1 Noxa PPI 81.8
COc1cccc(NS(=O)(=O)c2ccc3[nH]cc(C(=O)N(C)Cc4ccco4)c(=O)c3c2)c1	Mcl1 Bid PPI 58
Cc1ccc(NC(=O)CN2C(=O)N/C(=C/c3cc(C)n(-c4ccc(C(=O)O)cc4)c3C)C2=O)cc1	Mcl1 Noxa PPI 76.0 (no result: MCL1 BIM primary)
CN(C)Cc1nc2ccccc2c(=O)n1Cc1nc(-c2cccc([N+](=O)[O-])c2)cs1	14-3-3 Bad PPI 97.7
CCN1C(=O)/C(=C\c2cn(-c3ccccc3)nc2-c2cccnc2)SC1=S	14-3-3 Bad PPI 78, Mcl1 Bid PPI 56 (no result: MCL1 BIM primary)
O=C1C=C(c2ccccc2)OC2(CCCC2)O1	none
CN(C)CCCOc1cccc(Oc2ccccc2)c1	Mcl1 Bid PPI 52
CC(=O)c1ccc(OC(=O)C(CCS(C)(=O)=O)N2C(=O)c3ccccc3C2=O)cc1 (configuration not stated)	none
CN(CC(=O)Nc1ccc(N2CCOCC2)cc1)CC(=O)Nc1ccc(N2CCOCC2)cc1	none (no result: Bim-Mcl-1)
CCc1nc2ccccc2c(C(=O)Oc2cccc3cccnc23)c1C	none
O=C(CCCCl)NC1=NN(c2ccccc2)C(=O)C1	none
COC(=O)c1cc(OC)c(OC)cc1NCC(=O)Nc1ccc(C)cc1	Mcl1 Bid PPI 81
COC(=O)C1=C(C)N(Cc2ccccc2)C(=O)N[C@H]1CCc1ccccc1	none (no result: Bim-Mcl-1, 14-3-3 Bad PPI, Mcl1 Bid PPI, Mcl1 Noxa PPI)
COc1ccc(/C=N/Nc2nn3cnnc3c3ccccc23)cc1	Mcl1 Noxa PPI 57 (no result: Bim-Mcl-1)
CCN1CCCc2cc(CN(CCN3CCOCC3)C(=S)Nc3ccc(C)cc3)ccc21	Mcl1 Noxa PPI 69
CSc1nc(SCC(=O)O)c2sc3nc(-c4ccccc4)c4c(c3c2n1)CCC4	14-3-3 Bad PPI 87, Mcl1 Bid PPI 90 (no result: Bim-Mcl-1, MCL1 BIM primary)
Nc1ccc2c(c1)C(=O)c1ccccc1C2=O	none (no result: Bim-Mcl-1, 14-3-3 Bad PPI, Mcl1 Bid PPI, Mcl1 Noxa PPI)
O=C(O)c1ccc2nc(-c3ccco3)c(-c3ccco3)nc2c1	Mcl1 Noxa PPI 80 (no result: MCL1 BIM primary)
CC(CN1CCN(C)CC1)OC(=O)c1ccccc1 (configuration not stated)	14-3-3 Bad PPI 71
Cc1ccc(NC(=O)CSc2nnc(-c3ccco3)c(-c3ccco3)n2)cc1	Mcl1 Noxa PPI 90
Cc1nc2c(C)cccc2cc1C(=O)N/N=C/c1ccc(N(C)C)cc1	none
COC(=O)c1ccc(Cl)c(NS(=O)(=O)c2ccc3c(c2)OCCO3)c1	none
Cc1cc(C)n(-c2nc3c(c(=O)n(C)c(=O)n3C)n2C)n1	none
CN(C)CC(C(=O)c1ccccc1)c1ccccc1 (configuration not stated)	none
O=C(Nc1ccc(Cl)c(S(=O)(=O)N2CCOCC2)c1)c1cc(-c2ccccn2)nc2ccccc12	none
Cc1ccc(NC(=O)C(=O)NCc2ccc(/C=C(/C#N)C(=O)NCc3cccnc3)o2)cc1	none
Cc1ccc(C(=O)NC(=S)Nc2ccc3c(c2)OCCO3)c(C)c1	none
